Usually AC50 stands for the midpoint of the concentration-response curve, whichever way the signal moves.

For eight compounds, outcome and AC50 results are on record in PubChem BioAssay (EPA / NIEHS).

Inconclusive results are not listed. Activity calls are given as the source filed them. The calls were made as follows, unless noted: active = hit-call score of the fitted dose curve at least 0.9, where 1 is the maximum; inconclusive = response in the unintended direction; inactive = score below 0.9.

Read-out in assay [1]: sulfotransferase (SULT2A), SULT2A1 (gene 6822)
The assay is described as follows: CLD_SULT2A_24hr: CellzDirect (CLD) Gene Expression Assay for sulfotransferase (SULT2A) at 24 hours (AID 2283694). Summed up:
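mRNA is measured by qNPA: probe hybridisation, S1 nuclease digestion, chemiluminescence, in lysates from human primary hepatocytes harvested 24 h after daily dosing. Vehicle was 0.2% DMSO. Phase-contrast microscopy flagged cytotoxicity (yes/no).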

Read-out in assay [2]: Cytochrome P450 3A4 (Homo sapiens) (UniProt P08684)
Put plainly: CLD_CYP3A4_48hr: CellzDirect (CLD) Gene Expression Assay for xenobiotic metabolism (CYP3A4) at 48 hours (AID 2283698). Summed up:
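CYP3A4 induction read by qNPA chemiluminescence after 48 h, with fresh dosing solutions on consecutive days, in cultured human hepatocytes (two donors). Vehicle 0.2% DMSO as baseline; microscopy-based cytotoxicity annotated yes/no alongside data.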

Read-out in assay [3]: Cytochrome P450 2B6 (Homo sapiens) (UniProt P20813)
The assay is described as follows: CLD_CYP2B6_48hr: CellzDirect (CLD) Gene Expression Assay for xenobiotic metabolism (CYP2B6) at 48 hours (AID 2283699).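 Also: actives raise transcript level above DMSO so potency reflects induction.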 An outline of the steps: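 CYP2B6 transcript induction, read by quantitative nuclease protection (S1 digestion, chemiluminescent detection) 48 h after dosing, is fitted upward against 0.2% DMSO. Cultured human liver primary cells, two donor preparations, received fresh chemical daily over multiple concentrations.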

Read-out in assay [4]: Broad substrate specificity ATP-binding cassette transporter ABCG2 (Homo sapiens) (UniProt Q9UNQ0)
The assay is described as follows: CLD_ABCG2_48hr: CellzDirect (CLD) Gene Expression Assay for ABC Transporter (ABCG2) at 48 hours (AID 2283704).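 As to AC50: potency for induction of ABCG2 mRNA above the DMSO baseline.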 Summed up: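 ABCG2 transcript measured at 48 h by quantitative nuclease protection (chemiluminescent) and fitted for increase relative to 0.2% DMSO. Hepatocyte cultures from separate donors got fresh compound daily over two days; morphology annotated cytotoxicity.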

Read-out in assay [5]: xenobiotic metabolism (CYP1A1), CYP1A1 (gene 1543)
Put plainly: CLD_CYP1A1_48hr: CellzDirect (CLD) Gene Expression Assay for xenobiotic metabolism (CYP1A1) at 48 hours (AID 2283705). Summed up: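 CYP1A1 transcript measured by quantitative nuclease protection (chemiluminescent) 48 h after two daily treatments of human hepatocyte cultures, versus 0.2% DMSO. Morphology-based cytotoxicity flags accompany data; two donor preparations used.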

Read-out in assay [6]: alkyl and aryl transferase (GSTA2), GSTA2 (gene 2939)
Put plainly: CLD_GSTA2_48hr: CellzDirect (CLD) Gene Expression Assay for alkyl and aryl transferase (GSTA2) at 48 hours (AID 2283708).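 Also: active means mRNA induction above DMSO vehicle baseline.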 Summed up:
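GSTA2 mRNA quantified by qNPA chemiluminescence in human primary hepatocyte lysates after 48 h of daily fresh chemical dosing. Increases fitted against 0.2% DMSO vehicle baseline; cytotoxicity from morphology annotated yes/no.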

Read-out in assay [7]: glucuronosyltransferase (UGT1A1), UGT1A1 (gene 54658)
The assay is described as follows: CLD_UGT1A1_48hr: CellzDirect (CLD) Gene Expression Assay for glucuronosyltransferase (UGT1A1) at 48 hours (AID 2283709).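 Also: actives increase expression relative to DMSO so potency refers to induction.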 An outline of the steps:
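Quantitative nuclease protection assay (chemiluminescent) for UGT1A1 mRNA at 48 h in human hepatocyte cultures from two donors, redosed daily with fresh solutions. Induction fitted relative to 0.2% DMSO; phase-contrast morphology annotated cytotoxicity.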

Read-out in assay [8]: sulfotransferase (SULT2A), SULT2A1 (gene 6822)
Put plainly: CLD_SULT2A_48hr: CellzDirect (CLD) Gene Expression Assay for sulfotransferase (SULT2A) at 48 hours (AID 2283710).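 Also: hits raise SULT2A1 transcript above the 0.2% DMSO vehicle baseline.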 Summed up:
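SULT2A1 transcript measured by qNPA chemiluminescence in human primary hepatocyte cultures after 48 h, with fresh dosing solutions on two consecutive days; gain-of-signal fitting against 0.2% DMSO vehicle; cytotoxicity annotated from phase-contrast morphology.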

A short description of assay [9]: STM_H9_OrnithineISnorm_perc: Stemina devTOX quickPredict H9 human embryonic stem cell (hESC)-based Assay for Ornithine (ORN) Metabolite Biomarker, Normalized (AID 2283712; active = hit-call score of the fitted dose curve at least 0.9, where 1 is the maximum; inactive = score below 0.9;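 also: ornithine released into spent medium during last day measured by mass spectrometry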). An outline of the steps: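 Ornithine secreted by H9 hESCs after 72h compound treatment (daily media/compound renewal) was quantified in final-day media by UPLC-HRMS. Values are isotope-standard-normalized, expressed relative to 0.1% DMSO, fitted in positive direction.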

The nature of assay [10]: STM_H9_OrnCyssISnorm_ratio: Stemina devTOX quickPredict H9 human embryonic stem cell (hESC)-based Assay for Ornithine (ORN):Cystine (CYSS) Ratio (AID 2283714). An outline of the steps: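 UPLC-HRMS of spent media: ORN/CYSS ratio of internal-standard-normalized percentages, DMSO (0.1%) baseline. Pluripotent H9 hESCs, 72h exposure, daily re-dosing with fresh media; last 24h media collected.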

Assay [11] is described as follows: CEETOX_H295R_MTT_cell_viability: Viability Assessment in the CeeTox HT-H295R MTT Assay (AID 2283718; active = hit-call score of the fitted dose curve at least 0.9, where 1 is the maximum; inactive = score below 0.9;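 as to AC50: curve fitted both ways so AC50 may mark viability loss or gain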). Summed up: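 Human H295R adrenal cells, prestimulated 48 h with 10 uM forskolin, were exposed 48 h to chemicals in 0.1% DMSO. Viability was measured in the same wells by MTT (0.5 mg/ml, 4 h, 37 C), absorbance 570/650 nm, as percent of controls.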
Read-out in assay [12]: organic anion transporter (SLCO1B1), SLCO1B1 (gene 10599)
The assay is described as follows: CLD_SLCO1B1_48hr: CellzDirect (CLD) Gene Expression Assay for organic anion transporter (SLCO1B1) at 48 hours (AID 2283707). An outline of the steps:
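SLCO1B1 transcript quantified by qNPA with chemiluminescent readout after 48 h of once-daily chemical exposure. Cultured human primary hepatocytes came from two donors, with 0.2% DMSO vehicle; positive-direction fitting against DMSO, cytotoxicity flagged by morphology.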

A short description of assay [13]: Tanguay_ZF_120hpf_ActivityScore_legacy: (Legacy) Oregon State University Tanguay Lab 120 Hour Post-fertilization zebrafish Assay Score for Activity (AID 2283742).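 As to AC50: dechorionated Tropical 5D wild-type zebrafish embryos held singly per well.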 An outline of the steps: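 Dechorionated 5D embryos, one per well, static exposure 6–120 hpf, 28C, sealed and dark; final DMSO 0.64% (vol/vol). Brightfield binary scoring of mortality plus 18 endpoints; gain-of-signal fit versus DMSO baseline.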

Read-out in assay [14]: glucuronosyltransferase (UGT1A1), UGT1A1 (gene 54658)
Put plainly: CLD_UGT1A1_24hr: CellzDirect (CLD) Gene Expression Assay for glucuronosyltransferase (UGT1A1) at 24 hours (AID 2283696). An outline of the steps:
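UGT1A1 transcript induction was measured by quantitative nuclease protection assay (chemiluminescence) in human hepatocyte cultures 24 h after daily fresh dosing, with 0.2% DMSO as vehicle and baseline.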

Assay [15] in a line: CLD_ACTIN_48hr: CellzDirect (CLD) Gene Expression Assay for Baseline Control (Actin) at 48 hours (AID 2283702). Summed up: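 Background-control actin mRNA read by qNPA chemiluminescence at 48 h. Human hepatocyte cultures from two donors received fresh multi-concentration chemical doses daily for two days; 0.2% DMSO served as vehicle baseline.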
Read-out in assay [16]: HMG-CoA synthase (HMGCS2), HMGCS2 (gene 3158)
Put plainly: CLD_HMGCS2_48hr: CellzDirect (CLD) Gene Expression Assay for HMG-CoA synthase (HMGCS2) at 48 hours (AID 2283711). Summed up: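 mRNA induction read by qNPA chemiluminescence, 48 h after dosing. Cultured primary human liver cells (two donor preparations) received fresh compound daily over two days against 0.2% DMSO vehicle; morphology-based cytotoxicity noted alongside.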

Read-out in assay [17]: ABC Transporter (ABCB1), ABCB1 (gene 5243)
Put plainly: CLD_ABCB1_48hr: CellzDirect (CLD) Gene Expression Assay for ABC Transporter (ABCB1) at 48 hours (AID 2283695). An outline of the steps:
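ABCB1 mRNA was measured by quantitative nuclease protection assay (chemiluminescence) 48 h after dosing. Human hepatocyte cultures from two separate donors received fresh dosing solutions daily for two days, with 0.2% DMSO as vehicle. Positive-direction fit against DMSO.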

Read-out in assay [18]: xenobiotic metabolism (CYP1A2), CYP1A2 (gene 1544)
Put plainly: CLD_CYP1A2_48hr: CellzDirect (CLD) Gene Expression Assay for xenobiotic metabolism (CYP1A2) at 48 hours (AID 2283703). An outline of the steps:
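Cytotoxicity was flagged yes/no from morphology, while CYP1A2 transcript induction was detected by qNPA chemiluminescence after a 48-hour exposure. Human primary hepatocyte cultures from separate donors received fresh dosing solutions daily over two days, with 0.2% DMSO as vehicle and baseline.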

Broad substrate specificity ATP-binding cassette transporter ABCG2 (Homo sapiens), sequence (Q9UNQ0 whole entry, looked up): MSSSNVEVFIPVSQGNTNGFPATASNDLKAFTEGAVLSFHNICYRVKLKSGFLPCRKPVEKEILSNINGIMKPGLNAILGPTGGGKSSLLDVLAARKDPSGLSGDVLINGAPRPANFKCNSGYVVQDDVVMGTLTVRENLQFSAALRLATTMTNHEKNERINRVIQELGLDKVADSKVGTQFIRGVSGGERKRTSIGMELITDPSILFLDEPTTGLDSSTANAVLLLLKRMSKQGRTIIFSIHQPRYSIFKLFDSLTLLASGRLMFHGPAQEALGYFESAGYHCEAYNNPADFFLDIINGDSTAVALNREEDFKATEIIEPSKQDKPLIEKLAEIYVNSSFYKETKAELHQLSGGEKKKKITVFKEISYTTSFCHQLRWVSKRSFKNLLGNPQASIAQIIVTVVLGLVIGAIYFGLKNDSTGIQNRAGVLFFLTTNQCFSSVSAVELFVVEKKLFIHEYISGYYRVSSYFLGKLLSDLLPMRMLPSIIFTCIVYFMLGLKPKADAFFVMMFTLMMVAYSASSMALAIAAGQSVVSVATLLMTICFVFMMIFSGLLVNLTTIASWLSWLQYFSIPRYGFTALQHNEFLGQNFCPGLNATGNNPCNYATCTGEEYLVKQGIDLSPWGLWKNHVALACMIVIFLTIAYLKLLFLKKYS
Cytochrome P450 3A4 (Homo sapiens), sequence (P08684 whole entry, looked up): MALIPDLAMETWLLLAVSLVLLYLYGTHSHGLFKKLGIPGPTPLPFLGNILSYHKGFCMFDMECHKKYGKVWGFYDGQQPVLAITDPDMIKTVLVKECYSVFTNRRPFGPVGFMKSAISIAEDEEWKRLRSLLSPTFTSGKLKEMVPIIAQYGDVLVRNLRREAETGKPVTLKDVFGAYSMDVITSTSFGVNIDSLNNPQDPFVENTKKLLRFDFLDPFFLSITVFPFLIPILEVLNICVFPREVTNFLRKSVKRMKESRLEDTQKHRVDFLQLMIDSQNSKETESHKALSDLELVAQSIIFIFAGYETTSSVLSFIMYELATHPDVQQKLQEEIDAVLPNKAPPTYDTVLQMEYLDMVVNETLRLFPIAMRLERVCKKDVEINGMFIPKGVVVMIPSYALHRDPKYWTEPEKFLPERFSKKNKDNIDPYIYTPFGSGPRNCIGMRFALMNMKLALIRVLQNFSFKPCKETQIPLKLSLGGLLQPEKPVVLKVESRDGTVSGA

Consider `CC(C)(C)C(=O)C(Oc1ccc(Cl)cc1)n1cncn1` (centres undefined), for which the call in [1], in [4], in [6], in [7], in assay [8] and in [9] was inactive. Also, the compound was called inactive in assay [11]. Moreover, the half-maximal activity concentration (AC50) is 1.5 µM (active) in assay [2], 3.31 µM (active) in assay [3], 8.65 µM (active) in assay [5] and 71.8 µM (active) in assay [10].
With `COP(=S)(OC)SCn1nnc2ccccc2c1=O`, the compound was classed as inactive in assay [1], in assay [4], in assay [12], in [6], in assay [8] and in [11]. Besides, in [13], the compound was classed as inactive. The half-maximal activity concentration (AC50) in [2] is 12.8 µM (active); in assay [7], 6.38 µM (active).
Consider `CC(C)Oc1cccc(NC(=O)c2ccccc2C(F)(F)F)c1`, for which the compound was called inactive in [14], in assay [7] and in assay [8]. Also, the concentration at half-maximal activity (AC50) in assay [3] is 5.34 µM (active); in assay [4] it was 0.000858 µM (active); in assay [11], 71.1 µM (active).
With `O=P(O)(O)CCCl`, the result in assay [14], in [15], in assay [5], in assay [12], in assay [7] and in assay [8] was inactive. Also, the compound was classed as inactive in assay [13]. Besides, the half-maximal activity concentration (AC50) in assay [16] is 0.000456 µM (active).
Take `CCCCC(C#N)(Cn1cncn1)c1ccc(Cl)cc1` (centres undefined): the call in assay [1], in [17], in assay [4], in [6], in assay [7] and in assay [11] was inactive. For the same compound, the result in assay [13] was inactive. The values for the AC50 in assay [2], in [9] and in assay [10] were 20 µM (active), 76 µM (active) and 77.9 µM (active), respectively.
With `CO/N=C(/C1=NOCCO1)c1ccccc1Oc1ncnc(Oc2ccccc2Cl)c1F`, the outcome in assay [17], in [2], in assay [15], in assay [4], in assay [12] and in [6] was inactive. For the same compound, the outcome in assay [7] and in [8] was inactive. Also, the AC50 was 1.89 µM (active) in assay [3], 24 µM (active) in assay [9], 18.2 µM (active) in assay [10] and 3.17 µM (active) in assay [13].
As for `CC(C)N1C(=O)N(c2ccccc2)CSC1=NC(C)(C)C`, the result in assay [17], in [18], in assay [4], in assay [6] and in assay [7] was inactive. Further, the AC50 in [2] was 8.18 µM (active); in [3] it was 4.31 µM (active); in assay [8], 33.1 µM (active).
In the case of `COc1cc(OC)nc(NC(=O)NS(=O)(=O)c2ncccc2OCC(F)(F)F)n1`, the AC50 in assay [2] was 20 µM (active). For the same compound, the result in assay [3], in assay [15], in [4], in [5], in assay [12] and in assay [7] was inactive. In addition, the compound was classed as inactive in assay [8], in assay [16] and in [9].
